Reference: PMC9911399, “Two distinct binding modes provide the RNA-binding protein RbFox with extraordinary sequence specificity”
Changes are numbered by the printed parent chain; changes in the protein carry UniProt numbers. In all, about 16,000 sequences were measured (“ka relative to ugcaugu”: median about 0.096, highest 2% from about 0.35 on). For the sample, the highest values were picked, then their nearest neighbours and some sequences at random.

B1: GAAUCGG (DNA:RNA)
RNA: GGGAGACCGGAAUUCAGAUUGUCCGAAUCGGUUAAAUCCCGUCGUAGCCACCA
DNA 1: CAATCTGAATTCCGGTCTCCC
DNA 2: TGGTGGCTACGACGGGATT
B2: GCAUCCG (DNA:RNA)
RNA: B1 RNA with A26C, G30C
DNA 1: CAATCTGAATTCCGGTCTCCC
DNA 2: TGGTGGCTACGACGGGATT
B3: GCAAUCG (DNA:RNA)
RNA: B1 RNA with A26C, U28A, C29U, G30C
DNA 1: CAATCTGAATTCCGGTCTCCC
DNA 2: TGGTGGCTACGACGGGATT
B4: GCAUCGG (DNA:RNA)
RNA: B1 RNA with A26C
DNA 1: CAATCTGAATTCCGGTCTCCC
DNA 2: TGGTGGCTACGACGGGATT
B5: CGCAUCG (DNA:RNA)
RNA: B1 RNA with G25C, A26G, A27C, U28A, C29U, G30C
DNA 1: CAATCTGAATTCCGGTCTCCC
DNA 2: TGGTGGCTACGACGGGATT
B6: GCAUCAA (DNA:RNA)
RNA: B1 RNA with A26C, G30A, G31A
DNA 1: CAATCTGAATTCCGGTCTCCC
DNA 2: TGGTGGCTACGACGGGATT
B7: GCAUCAG (DNA:RNA)
RNA: B1 RNA with A26C, G30A
DNA 1: CAATCTGAATTCCGGTCTCCC
DNA 2: TGGTGGCTACGACGGGATT
B8: GCAUCUG (DNA:RNA)
RNA: B1 RNA with A26C, G30U
DNA 1: CAATCTGAATTCCGGTCTCCC
DNA 2: TGGTGGCTACGACGGGATT
B9: GCAUCAC (DNA:RNA)
RNA: B1 RNA with A26C, G30A, G31C
DNA 1: CAATCTGAATTCCGGTCTCCC
DNA 2: TGGTGGCTACGACGGGATT
B10: GCAUCGC (DNA:RNA)
RNA: B1 RNA with A26C, G31C
DNA 1: CAATCTGAATTCCGGTCTCCC
DNA 2: TGGTGGCTACGACGGGATT
B11: GCACCGC (DNA:RNA)
RNA: B1 RNA with A26C, U28C, G31C
DNA 1: CAATCTGAATTCCGGTCTCCC
DNA 2: TGGTGGCTACGACGGGATT
B12: GCACCGG (DNA:RNA)
RNA: B1 RNA with A26C, U28C
DNA 1: CAATCTGAATTCCGGTCTCCC
DNA 2: TGGTGGCTACGACGGGATT
B13: AGAGCGA (DNA:RNA)
RNA: B1 RNA with G25A, A26G, U28G, G31A
DNA 1: CAATCTGAATTCCGGTCTCCC
DNA 2: TGGTGGCTACGACGGGATT
B14: CCCUUUC (DNA:RNA)
RNA: B1 RNA with G25C, A26C, A27C, C29U, G30U, G31C
DNA 1: CAATCTGAATTCCGGTCTCCC
DNA 2: TGGTGGCTACGACGGGATT
B15: UACGGGG (DNA:RNA)
RNA: B1 RNA with G25U, A27C, U28G, C29G
DNA 1: CAATCTGAATTCCGGTCTCCC
DNA 2: TGGTGGCTACGACGGGATT
B16: CCGCCGG (DNA:RNA)
RNA: B1 RNA with G25C, A26C, A27G, U28C
DNA 1: CAATCTGAATTCCGGTCTCCC
DNA 2: TGGTGGCTACGACGGGATT
B17: AGGCCUA (DNA:RNA)
RNA: B1 RNA with G25A, A26G, A27G, U28C, G30U, G31A
DNA 1: CAATCTGAATTCCGGTCTCCC
DNA 2: TGGTGGCTACGACGGGATT
B18: AGAGUUC (DNA:RNA)
RNA: B1 RNA with G25A, A26G, U28G, C29U, G30U, G31C
DNA 1: CAATCTGAATTCCGGTCTCCC
DNA 2: TGGTGGCTACGACGGGATT
B19: GCGAGUG (DNA:RNA)
RNA: B1 RNA with A26C, A27G, U28A, C29G, G30U
DNA 1: CAATCTGAATTCCGGTCTCCC
DNA 2: TGGTGGCTACGACGGGATT
B20: AGCACCG (DNA:RNA)
RNA: B1 RNA with G25A, A26G, A27C, U28A, G30C
DNA 1: CAATCTGAATTCCGGTCTCCC
DNA 2: TGGTGGCTACGACGGGATT
B21: AGCAUCG (DNA:RNA)
RNA: B1 RNA with G25A, A26G, A27C, U28A, C29U, G30C
DNA 1: CAATCTGAATTCCGGTCTCCC
DNA 2: TGGTGGCTACGACGGGATT
B22: AGCAUCC (DNA:RNA)
RNA: GGGAGACCGGAAUUCAGAUUGUCCAGCAUCCUUAAAUCCCGUCGUAGCCACCA
DNA 1: CAATCTGAATTCCGGTCTCCC
DNA 2: TGGTGGCTACGACGGGATT
B23: AUCCGCA (DNA:RNA)
RNA: B22 RNA with G26U, A28C, U29G, C31A
DNA 1: CAATCTGAATTCCGGTCTCCC
DNA 2: TGGTGGCTACGACGGGATT
B24: GCAUCCA (DNA:RNA)
RNA: B1 RNA with A26C, G30C, G31A
DNA 1: CAATCTGAATTCCGGTCTCCC
DNA 2: TGGTGGCTACGACGGGATT
B25: GCACCGU (DNA:RNA)
RNA: B1 RNA with A26C, U28C, G31U
DNA 1: CAATCTGAATTCCGGTCTCCC
DNA 2: TGGTGGCTACGACGGGATT
B26: GCAUUGU (DNA:RNA)
RNA: B1 RNA with A26C, C29U, G31U
DNA 1: CAATCTGAATTCCGGTCTCCC
DNA 2: TGGTGGCTACGACGGGATT
B27: GCAUCGA (DNA:RNA)
RNA: B1 RNA with A26C, G31A
DNA 1: CAATCTGAATTCCGGTCTCCC
DNA 2: TGGTGGCTACGACGGGATT
B28: GCAUCGU (DNA:RNA)
RNA: B1 RNA with A26C, G31U
DNA 1: CAATCTGAATTCCGGTCTCCC
DNA 2: TGGTGGCTACGACGGGATT
B29: AGGAUGG (DNA:RNA)
RNA: B22 RNA with C27G, C30G, C31G
DNA 1: CAATCTGAATTCCGGTCTCCC
DNA 2: TGGTGGCTACGACGGGATT
B30: UCGUACU (DNA:RNA)
RNA: B22 RNA with A25U, G26C, C27G, A28U, U29A, C31U
DNA 1: CAATCTGAATTCCGGTCTCCC
DNA 2: TGGTGGCTACGACGGGATT
B31: GGGAUGU (DNA:RNA)
RNA: B22 RNA with A25G, C27G, C30G, C31U
DNA 1: CAATCTGAATTCCGGTCTCCC
DNA 2: TGGTGGCTACGACGGGATT
B32: CGGGAUG (DNA:RNA)
RNA: B22 RNA with A25C, C27G, A28G, U29A, C30U, C31G
DNA 1: CAATCTGAATTCCGGTCTCCC
DNA 2: TGGTGGCTACGACGGGATT
B33: GGGGGGA (DNA:RNA)
RNA: B1 RNA with A26G, A27G, U28G, C29G, G31A
DNA 1: CAATCTGAATTCCGGTCTCCC
DNA 2: TGGTGGCTACGACGGGATT
B34: GGAUGUU (DNA:RNA)
RNA: B1 RNA with A26G, C29G, G30U, G31U
DNA 1: CAATCTGAATTCCGGTCTCCC
DNA 2: TGGTGGCTACGACGGGATT
B35: GAGAUGU (DNA:RNA)
RNA: B1 RNA with A27G, U28A, C29U, G31U
DNA 1: CAATCTGAATTCCGGTCTCCC
DNA 2: TGGTGGCTACGACGGGATT
B36: GGGGAUG (DNA:RNA)
RNA: B1 RNA with A26G, A27G, U28G, C29A, G30U
DNA 1: CAATCTGAATTCCGGTCTCCC
DNA 2: TGGTGGCTACGACGGGATT

Biological target: T1, RBFOX1 RRM RbFoxmut (Fox-RRM*) (Homo sapiens, UniProt Q9NWB1 109-208, R118D;E147R;N151S;E152T)
T1 sequence: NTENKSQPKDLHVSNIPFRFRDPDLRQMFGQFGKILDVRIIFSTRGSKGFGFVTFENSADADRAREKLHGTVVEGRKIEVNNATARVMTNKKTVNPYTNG
Experiment: EMSA; HiTS-Eq, 1 nM pool, 10 min; buffer printed only for the single-RNA assays: 10 mM Tris pH 7.5, 150 mM NaCl, 3.4 mM EDTA, 0.001% NP-40, 30 C
Details: tags: His6 N-terminal (pET28a); label: 5' 32P
Outline: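 Purified RbFox RRM (wild type or mutant) was equilibrated for 10 min in 50 µL with 1 nM of a 5′-radiolabelled pool of RNA with 7 randomized nucleotides, its flanks annealed to DNA oligonucleotides, across increasing protein concentrations. Free RNA was separated by 8% native PAGE, excised, reverse-transcribed, PCR-barcoded and sequenced on an Illumina HiSeq 2500. Relative association constants came from read-count changes of each variant against the control reaction, normalised to the cognate motif.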

Q: Which binding signal does the source give for B1 here?
A: 0.186 KA relative to UGCAUGU

Q: B2 was tested. Which binding signal did it give?
A: 0.351 KA relative to UGCAUGU

Q: With B3 as the binder, how does the binding signal read?
A: 0.0721 KA relative to UGCAUGU

Q: For B4, which binding signal is on record?
A: 0.454 KA relative to UGCAUGU

Q: With B5 as the binder, how does the binding signal read?
A: 0.625 KA relative to UGCAUGU

Q: With B6 as the binder, how does the binding signal read?
A: 0.323 KA relative to UGCAUGU

Q: For B7, which binding signal is on record?
A: 0.382 KA relative to UGCAUGU

Q: B8 was tested. Which binding signal did it give?
A: 0.264 KA relative to UGCAUGU

Q: Which binding signal does the source give for B9 here?
A: 0.293 KA relative to UGCAUGU

Q: B10 was tested. Which binding signal did it give?
A: 0.443 KA relative to UGCAUGU

Q: How did the binding signal turn out when B11 was run?
A: 0.139 KA relative to UGCAUGU

Q: B12 was tested. Which binding signal did it give?
A: 0.102 KA relative to UGCAUGU

Q: For B13, which binding signal is on record?
A: 0.0748 KA relative to UGCAUGU

Q: How did the binding signal turn out when B14 was run?
A: 0.0564 KA relative to UGCAUGU

Q: How did the binding signal turn out when B15 was run?
A: 0.0585 KA relative to UGCAUGU

Q: With B16 as the binder, how does the binding signal read?
A: 0.0808 KA relative to UGCAUGU

Q: With B17 as the binder, how does the binding signal read?
A: 0.0817 KA relative to UGCAUGU

Q: For B18, which binding signal is on record?
A: 0.0781 KA relative to UGCAUGU

Q: Which binding signal does the source give for B19 here?
A: 0.184 KA relative to UGCAUGU

Q: Which binding signal does the source give for B20 here?
A: 0.104 KA relative to UGCAUGU

Q: Which binding signal does the source give for B21 here?
A: 0.437 KA relative to UGCAUGU

Q: B22 was tested. Which binding signal did it give?
A: 0.237 KA relative to UGCAUGU

Q: Which binding signal does the source give for B23 here?
A: 0.167 KA relative to UGCAUGU

Q: How did the binding signal turn out when B24 was run?
A: 0.338 KA relative to UGCAUGU

Q: Which binding signal does the source give for B25 here?
A: 0.172 KA relative to UGCAUGU

Q: How did the binding signal turn out when B26 was run?
A: 0.228 KA relative to UGCAUGU

Q: For B27, which binding signal is on record?
A: 0.675 KA relative to UGCAUGU

Q: Which binding signal does the source give for B28 here?
A: 0.578 KA relative to UGCAUGU

Q: Which binding signal does the source give for B29 here?
A: 0.177 KA relative to UGCAUGU

Q: For B30, which binding signal is on record?
A: 0.0912 KA relative to UGCAUGU

Q: B31 was tested. Which binding signal did it give?
A: 0.373 KA relative to UGCAUGU

Q: For B32, which binding signal is on record?
A: 0.296 KA relative to UGCAUGU

Q: For B33, which binding signal is on record?
A: 0.082 KA relative to UGCAUGU

Q: Which binding signal does the source give for B34 here?
A: 0.213 KA relative to UGCAUGU

Q: B35 was tested. Which binding signal did it give?
A: 0.15 KA relative to UGCAUGU

Q: For B36, which binding signal is on record?
A: 0.612 KA relative to UGCAUGU
